Results filed as inconclusive are left out. Activity calls are given as the source filed them. The call rests on the fitted dose curve; in most records, active means well fitted cell-killing curve with a large enough effect; inconclusive means small, poorly fitted or top-dose-only effect, or effect the other way; inactive means no such curve, though single readings can be large or run the other way. *1 amine or outer side, *2 acyl side, *3 side chain or, on linkers, in order; H or OH if unused. Where a SMILES comes first, the peptide text is derived from it. Bridges are numbered along the chain shown (N, C = ends). Roman numbers before positions name the chains, in order. [ ]: non-standard residue; d: D form. Actinocin(9to1) = Cc1c2oc3c(C)ccc(C(=O)[*:1])c3nc-2c(C(=O)[*:2])c(N)c1=O; NMeV = CN[C@H](C(=O)O)C(C)C; Sar = CNCC(=O)O
Tested on: Tov-21-G
Assay: Confirmatory qHTS for gynecologic anti-cancer compounds from libraries of approved drugs and bioactive compounds; further: nearly all actives have a fitted effect of over 55% in size
Details: gynecologic cancer cell panel viability, ATPlite luminescence, 48 h; series mostly up to 57.7 µM
Method in brief: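 IC50 values derive from an ATPlite ATP-content luminescence assay following 48 h treatment at 37 C. Each compound ran as an 11-concentration, threefold series (57.5 uM to 0.977 nM); HEK 293T served as control line for selectivity index.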
Potency means the concentration at half of the fitted maximal effect.

Compound	Potency
CN(C)C1CCN(C(=O)c2ccc(NC(=O)Nc3nc(N4CCOCC4)nc(N4CCOCC4)n3)cc2)CC1	0.172 µM (active)
CCCC(Nc1nc(-c2ccc(NC(=O)NCC)c(OC)c2)ncc1C)c1cccnc1 (stereo unspecified)	0.0306 µM (active)
CCn1cc(-c2ccnc3[nH]c(-c4cccc(CN(C)C)c4)cc23)c(-c2ccc(NC(=O)N(C)C)cc2)n1	7.49 µM (active)
CNC(=O)c1ccccc1Sc1ccc2c(/C=C/c3ccccn3)n[nH]c2c1	10.9 µM (active)
Cc1nc(N)ncc1-c1nc(N2CCOCC2)c2sc(C(C)(C)O)cc2n1	1.53 µM (active)
Cc1cc(SCc2sc(-c3ccc(C(F)(F)F)cc3)nc2C)ccc1OCC(=O)O	inactive
C1CCC(C(CC2CCCCN2)C2CCCCC2)CC1 (stereo unspecified)	12.2 µM (active)
Cc1nc(Nc2n[nH]c3c2CN(C(=O)NC(CN(C)C)c2ccccc2)C3(C)C)c2sccc2n1 (stereo unspecified)	2.43 µM (active)
Cc1cc(C2CCCCC2)n(O)c(=O)c1	17.7 µM (active)
CC(C)Nc1cc(-c2c[nH]c(C(=O)N[C@H](CO)c3cccc(Cl)c3)c2)c(Cl)cn1	24.3 µM (active)
CN(C[C@@H]1COCCO1)S(=O)(=O)Nc1ccc2ccc3ncc(-c4cnn(C)c4)cc3c(=O)c2c1	17.2 µM (active)
Nc1ccc(C(=O)Nc2cccc(-c3nc(N4CCOCC4)c4oc5ncccc5c4n3)c2)cn1	6.11 µM (active)
COc1cc(F)c(F)c(Nc2ccc(I)cc2F)c1NS(=O)(=O)C1(CC(O)CO)CC1 (stereo unspecified)	13.7 µM (active)
O=C1NC(=O)C(c2cnc3ccccn23)=C1c1cn2c3c(cccc13)CN(C(=O)N1CCOCC1)CC2	0.544 µM (active)
CCN(CC)CCOc1ccc(/C(=C(\Cl)c2ccccc2)c2ccccc2)cc1	126 µM (active)
COc1cc(-c2nn(C3CCC(N4CCN(C(C)=O)CC4)CC3)c3ncnc(N)c23)ccc1NC(=O)c1cc2ccccc2n1C (stereo unspecified)	1.09 µM (active)

Compound	Potency
CC[C@]1(O)C[C@H]2CN(CCc3c([nH]c4ccccc34)[C@@](C(=O)OC)(c3cc4c(cc3OC)N(C=O)[C@H]3[C@@](O)(C(=O)OC)[C@H](OC(C)=O)[C@]5(CC)C=CCN6CC[C@]43[C@@H]65)C2)C1	0.611 µM (active)
CC[C@@]1(O)C(=O)OCc2c1cc1n(c2=O)Cc2c-1nc1ccccc1c2/C=N/OC(C)(C)C	0.611 µM (active)
Cc1csc(NC(=O)c2sc3nc4c(c(C(F)(F)F)c3c2N)CCC4)n1	1.93 µM (active)
Nc1nc(=S)c2[nH]cnc2[nH]1	inactive
COc1cc(Nc2c(C#N)cnc3cc(OCCCN4CCN(C)CC4)c(OC)cc23)c(Cl)cc1Cl	1.72 µM (active)
COc1ccccc1N1CCN(CC(O)COc2cccc3ccccc23)CC1 (stereo unspecified)	inactive
Nc1nc(Cl)nc2c1ncn2C1OC(CO)C(O)C1F (stereo unspecified)	3.43 µM (active)
Cc1c2oc3c(C)ccc(C(=O)N[C@@H]4C(=O)N[C@H](C(C)C)C(=O)N5CCC[C@H]5C(=O)N(C)CC(=O)N(C)[C@@H](C(C)C)C(=O)O[C@@H]4C)c3nc-2c(C(=O)N[C@@H]2C(=O)N[C@H](C(C)C)C(=O)N3CCC[C@H]3C(=O)N(C)CC(=O)N(C)[C@@H](C(C)C)C(=O)O[C@@H]2C)c(N)c1=O (I: T[dV]P[Sar][NMeV] / II: T[dV]P[Sar][NMeV]; ester I:1-I:C, II:1-II:C; linker I:N-II:N via Actinocin(9to1))	0.685 µM (active)
COc1ccc(-c2cc3nccn3c(Nc3ncccc3C(N)=O)n2)cc1OC	4.85 µM (active)
O=C(CCCCCCNC(=O)c1cnc(N(c2ccccc2)c2ccccc2)nc1)NO	21.7 µM (active)
CN(Cc1cnc2nc(N)nc(N)c2n1)c1ccc(C(=O)N[C@@H](CCC(=O)O)C(=O)O)cc1	inactive
CN(C)CCC(CSc1ccccc1)Nc1ccc(S(=O)(=O)NC(=O)c2ccc(N3CCN(Cc4ccccc4-c4ccc(Cl)cc4)CC3)cc2)cc1[N+](=O)[O-] (stereo unspecified)	13.7 µM (active)
COc1cc2c(Oc3ccc(-c4cnc(Nc5ccc(F)cc5)n(C)c4=O)cc3F)ccnc2cc1OCCCN1CCOCC1	19.3 µM (active)
CCC1=CC2CN(C1)Cc1c([nH]c3ccccc13)[C@@](C(=O)OC)(c1cc3c(cc1OC)N(C)[C@H]1[C@@](O)(C(=O)OC)[C@H](OC(C)=O)[C@]4(CC)C=CCN5CC[C@]31[C@@H]54)C2 (stereo partly specified)	2.37 µM (active)
CNC(=O)CN1CCC(Oc2cc3c(Nc4cccc(Cl)c4F)ncnc3cc2OC)CC1	7.69 µM (active)
